Laboratory results from the supplement of paper PMC10849652.
About 7,900 targets were measured; listed, in parts, are those with a hit and a random draw of the rest. About 0.6% of all pairs of compound and target were hits.

What was measured:
Test in all cases: log2 fold change, soluble protein after heating vs DMSO (PISA); higher = thermal stabilisation; K562 cells, 10 uM, 30 min; active = over 0.2 and 3.5 SD of the protein, either way, in both replicates (recomputed)
bafetinib = compound: Cc1ccc(NC(=O)c2ccc(CN3CC[C@H](N(C)C)C3)c(C(F)(F)F)c2)cc1Nc1nccc(-c2cncnc2)n1 [bafetinib]
How it was run: (§1)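 Values are thermal stability changes relative to control samples and are taken from duplicates. They are stated as log2 fold changes. Before quantification by TMTpro 16plex LC-MS/MS with equalised channel sums, K562 cells at 2×10^6 cells/mL were treated with 10 μM compound for 30 min, heated in aliquots for 3 min across 48°C-58°C, pooled, extracted in PBS with 0.5% NP-40 at 4°C, and centrifuged at 21,000xg for 90 min to give the soluble supernatant.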

[1] = compound: Cc1cccc(CC(=O)N2CCc3c2ccc(-c2cn(C)c4ncnc(N)c24)c3F)n1
How it was run: as §1

nilotinib = compound: Cc1cn(-c2cc(NC(=O)c3ccc(C)c(Nc4nccc(-c5cccnc5)n4)c3)cc(C(F)(F)F)c2)cn1 [nilotinib]
How it was run: as §1

[2] = compound: Cc1nc(Nc2n[nH]c3c2CN(C(=O)N[C@H](CN(C)C)c2ccccc2)C3(C)C)c2sccc2n1
How it was run: as §1

dasatinib = compound: Cc1nc(Nc2ncc(C(=O)Nc3c(C)cccc3Cl)s2)cc(N2CCN(CCO)CC2)n1 [dasatinib]
How it was run: as §1

[3] = compound: Cc1ncc(-c2ccnc(Nc3ccc(S(C)(=O)=O)cc3)n2)n1C(C)C
How it was run: as §1

[4] = compound: Cn1cc(-c2ccc3c(c2)CCN3C(=O)Cc2cccc(C(F)(F)F)c2)c2c(N)ncnc21
How it was run: as §1

[5] = compound: Cn1cc(-c2ccc3nnc(C(F)(F)c4ccc5ncccc5c4)n3n2)cn1
How it was run: as §1

tipifarnib = compound: Cn1cncc1[C@@](N)(c1ccc(Cl)cc1)c1ccc2c(c1)c(-c1cccc(Cl)c1)cc(=O)n2C [tipifarnib]
How it was run: as §1

mubritinib = compound: FC(F)(F)c1ccc(/C=C/c2nc(COc3ccc(CCCCn4ccnn4)cc3)co2)cc1 [mubritinib]
How it was run: as §1

[6] = compound: NC(=O)Nc1cc(-c2cccc(F)c2)sc1C(=O)N[C@H]1CCCNC1
How it was run: as §1

[7] = compound: NC(=O)c1cnc(N[C@@H]2CCCC[C@@H]2N)nc1Nc1cccc(-n2nccn2)c1
How it was run: as §1

[8] = compound: NC1(c2ccc(-c3nc4ccn5c(=O)[nH]nc5c4cc3-c3ccccc3)cc2)CCC1
How it was run: as §1

[9] = compound: NCC(=O)Nc1ccc(-n2nc(C(F)(F)F)cc2-c2ccc3c(ccc4ccccc43)c2)cc1
How it was run: as §1

entinostat = compound: Nc1ccccc1NC(=O)c1ccc(CNC(=O)OCc2cccnc2)cc1 [entinostat]
How it was run: as §1

vorinostat = compound: O=C(CCCCCCC(=O)Nc1ccccc1)NO [vorinostat]
How it was run: as §1

citarinostat = compound: O=C(CCCCCCNC(=O)c1cnc(N(c2ccccc2)c2ccccc2Cl)nc1)NO [citarinostat]
How it was run: as §1

silmitasertib = compound: O=C(O)c1ccc2c(c1)nc(Nc1cccc(Cl)c1)c1ccncc12 [silmitasertib]
How it was run: as §1

[10] = compound: O=C1NC(=O)C(c2cnc3ccccn23)=C1c1cn2c3c(cc(F)cc13)CN(C(=O)N1CCCCC1)CC2
How it was run: as §1

[11] = compound: c1cc(OCCN2CCCCC2)cc(-c2n[nH]c3ccc(-c4nnc[nH]4)cc23)c1
How it was run: as §1

Measured: log2 fold change

PTPN23 (UniProt Q9H3S7)
UniProt Q9H3S7, sequence (Q9H3S7 whole entry, looked up): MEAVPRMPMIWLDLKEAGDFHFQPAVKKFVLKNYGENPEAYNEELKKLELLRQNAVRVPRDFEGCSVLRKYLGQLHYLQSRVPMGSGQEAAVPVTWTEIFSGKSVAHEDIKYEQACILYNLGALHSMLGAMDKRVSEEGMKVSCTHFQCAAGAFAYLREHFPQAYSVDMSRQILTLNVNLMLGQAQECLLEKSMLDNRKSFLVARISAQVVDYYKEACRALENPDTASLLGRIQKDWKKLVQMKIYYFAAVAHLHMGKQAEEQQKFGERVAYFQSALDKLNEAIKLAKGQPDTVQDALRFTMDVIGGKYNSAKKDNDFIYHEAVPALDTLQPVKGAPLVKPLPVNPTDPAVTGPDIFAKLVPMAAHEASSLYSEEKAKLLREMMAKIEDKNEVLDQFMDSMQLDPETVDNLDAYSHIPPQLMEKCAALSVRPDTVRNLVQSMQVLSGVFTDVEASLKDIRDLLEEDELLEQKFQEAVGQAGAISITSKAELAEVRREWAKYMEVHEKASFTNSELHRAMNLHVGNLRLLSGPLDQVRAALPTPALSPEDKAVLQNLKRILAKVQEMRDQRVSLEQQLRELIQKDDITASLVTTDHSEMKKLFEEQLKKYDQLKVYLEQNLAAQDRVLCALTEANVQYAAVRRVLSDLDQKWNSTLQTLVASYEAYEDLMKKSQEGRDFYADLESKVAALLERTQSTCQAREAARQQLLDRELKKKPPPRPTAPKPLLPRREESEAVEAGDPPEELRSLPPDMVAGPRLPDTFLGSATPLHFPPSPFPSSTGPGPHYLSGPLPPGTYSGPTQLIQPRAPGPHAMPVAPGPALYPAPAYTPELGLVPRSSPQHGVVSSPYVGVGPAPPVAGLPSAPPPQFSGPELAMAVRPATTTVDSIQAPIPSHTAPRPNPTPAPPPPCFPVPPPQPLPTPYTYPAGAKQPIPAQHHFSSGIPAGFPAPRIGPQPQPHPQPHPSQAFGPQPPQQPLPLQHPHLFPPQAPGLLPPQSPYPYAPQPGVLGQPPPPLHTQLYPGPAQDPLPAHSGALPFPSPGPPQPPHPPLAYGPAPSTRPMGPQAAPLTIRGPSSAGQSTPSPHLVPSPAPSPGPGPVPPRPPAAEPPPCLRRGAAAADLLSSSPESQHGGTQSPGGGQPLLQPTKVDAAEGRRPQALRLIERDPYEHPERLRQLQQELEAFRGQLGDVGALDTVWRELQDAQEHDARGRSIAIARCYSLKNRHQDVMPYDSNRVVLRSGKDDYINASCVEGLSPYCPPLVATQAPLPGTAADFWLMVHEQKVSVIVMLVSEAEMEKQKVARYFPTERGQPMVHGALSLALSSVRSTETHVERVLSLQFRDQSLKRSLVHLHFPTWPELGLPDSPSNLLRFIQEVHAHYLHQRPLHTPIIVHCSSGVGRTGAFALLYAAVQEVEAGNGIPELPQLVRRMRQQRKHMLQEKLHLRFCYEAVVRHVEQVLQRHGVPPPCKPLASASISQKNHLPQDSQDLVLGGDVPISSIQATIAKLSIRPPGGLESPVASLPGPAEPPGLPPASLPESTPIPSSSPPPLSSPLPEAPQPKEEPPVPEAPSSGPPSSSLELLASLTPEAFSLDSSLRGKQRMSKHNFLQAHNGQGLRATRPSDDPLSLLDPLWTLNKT
inactive: bafetinib 0.028 | [1] 0.053 | nilotinib -0.07 | [2] -0.096 | dasatinib -0.199 | [3] 0.059 | [4] -0.016 | [5] 0.02 | tipifarnib -0.069 | mubritinib 0.034 | [6] -0.039 | [7] 0.011 | [8] -0.081 | [9] -0.063 | entinostat 0.06 | vorinostat 0.05 | citarinostat 0.05 | silmitasertib 0.037 | [10] -0.065 | [11] -0.024

PRKAR1A (UniProt P10644)
UniProt P10644, sequence (P10644 whole entry, looked up): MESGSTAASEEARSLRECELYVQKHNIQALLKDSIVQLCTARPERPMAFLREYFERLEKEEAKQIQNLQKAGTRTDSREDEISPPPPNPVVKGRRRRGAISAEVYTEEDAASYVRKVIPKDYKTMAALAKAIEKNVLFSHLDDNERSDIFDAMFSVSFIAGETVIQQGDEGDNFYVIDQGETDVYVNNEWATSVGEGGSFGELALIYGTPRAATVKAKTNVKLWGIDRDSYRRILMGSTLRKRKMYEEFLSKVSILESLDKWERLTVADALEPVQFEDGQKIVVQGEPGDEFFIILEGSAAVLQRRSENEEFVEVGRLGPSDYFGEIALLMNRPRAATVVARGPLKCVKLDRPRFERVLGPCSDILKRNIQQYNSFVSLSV
inactive: bafetinib 0.232 | [1] -0.006 | nilotinib 0.12 | [2] 0.195 | dasatinib -0.046 | [3] 0.152 | [4] 0 | [5] 0.281 | tipifarnib 0.231 | mubritinib -0.169 | [6] -0.052 | [7] 0.191 | [8] 0.301 | [9] -0.041 | entinostat -0.068 | vorinostat -0.16 | citarinostat 0 | silmitasertib 0.166 | [10] 0.063 | [11] -0.04

PRIM2 (UniProt P49643)
UniProt P49643, sequence (P49643 whole entry, looked up): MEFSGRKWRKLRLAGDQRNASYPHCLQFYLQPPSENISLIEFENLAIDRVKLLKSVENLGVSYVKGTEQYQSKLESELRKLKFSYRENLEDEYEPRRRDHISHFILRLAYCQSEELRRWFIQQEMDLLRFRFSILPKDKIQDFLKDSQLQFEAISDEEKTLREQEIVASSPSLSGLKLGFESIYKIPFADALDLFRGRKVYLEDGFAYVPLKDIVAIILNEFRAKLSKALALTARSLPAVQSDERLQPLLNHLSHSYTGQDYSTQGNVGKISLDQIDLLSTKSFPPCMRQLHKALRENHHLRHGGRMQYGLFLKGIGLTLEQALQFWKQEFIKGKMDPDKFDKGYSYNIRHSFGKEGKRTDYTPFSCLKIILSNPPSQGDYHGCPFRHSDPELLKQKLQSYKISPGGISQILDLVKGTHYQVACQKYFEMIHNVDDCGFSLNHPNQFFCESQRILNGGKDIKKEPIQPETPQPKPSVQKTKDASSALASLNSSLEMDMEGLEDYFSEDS
inactive: bafetinib 0.007 | [1] -0.019 | nilotinib -0.063 | [2] -0.06 | dasatinib -0.128 | [3] 0.021 | [4] 0.015 | [5] 0.046 | tipifarnib -0.018 | mubritinib 0.101 | [6] -0.035 | [7] -0.141 | [8] -0.16 | [9] -0.061 | entinostat 0.058 | vorinostat 0.098 | citarinostat 0.135 | silmitasertib 0.033 | [10] -0.096 | [11] -0.018

PIP4K2C (UniProt Q8TBX8)
UniProt Q8TBX8, sequence (Q8TBX8 whole entry, looked up): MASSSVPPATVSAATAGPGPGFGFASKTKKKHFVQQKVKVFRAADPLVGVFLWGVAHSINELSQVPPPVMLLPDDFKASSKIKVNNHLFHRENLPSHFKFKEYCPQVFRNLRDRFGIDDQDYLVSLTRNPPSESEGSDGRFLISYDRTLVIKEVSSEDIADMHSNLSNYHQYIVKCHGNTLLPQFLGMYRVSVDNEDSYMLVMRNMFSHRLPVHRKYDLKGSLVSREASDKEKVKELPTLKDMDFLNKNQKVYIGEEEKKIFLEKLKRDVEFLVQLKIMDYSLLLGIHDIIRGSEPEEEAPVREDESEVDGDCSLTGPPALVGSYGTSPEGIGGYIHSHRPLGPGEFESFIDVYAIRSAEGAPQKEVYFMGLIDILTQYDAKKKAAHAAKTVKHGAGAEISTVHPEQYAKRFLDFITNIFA
inactive: bafetinib 0.663 | [1] -0.112 | nilotinib 0.354 | [2] 0.053 | dasatinib -0.042 | [4] 0.144 | [5] 0.568 | tipifarnib -0.07 | mubritinib -0.084 | [6] 0.016 | [7] 0.192 | [8] -0.125 | [9] 0.293 | entinostat -0.027 | vorinostat -0.071 | citarinostat -0.036 | silmitasertib 0.497 | [10] 0.12 | [11] 0.036
active: [3] 1.25
